Screening data deposited in PubChem by The Scripps Research Institute Molecular Screening Center.
FBW7 activator: activators of human E3 ligase FBW7; AlphaScreen FBW7–phospho-cyclin E peptide binding, activator screen; normalized activity (activation), % at 26.1 µM; 0.13% of 650,000 active; in the data active = normalized activity above about 1.9%;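 also: purified mutant Fbw7 with reduced substrate affinity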
MITF primary: inhibitors of human MITF | inhibition, % at 2.6 µM | AID 1259374 | AlphaScreen MITF homodimerization, bead proximity signal | 0.91% of 650,000 active | O75030; in the data active = inhibition above about 50%;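 also: 0% = vehicle wells with protein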
GPR151 activ: human GPR151 activation. 1% of 650,000 active. activation, % at 11.2 µM. AID 1508602. PathHunter beta-arrestin GPR151 cells, luminescence; in the data active = activation above about 4.9%;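 also: 0% = median of compound wells and 100% = cells with positive control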
Target sequence (Q8TDV0 whole entry, looked up): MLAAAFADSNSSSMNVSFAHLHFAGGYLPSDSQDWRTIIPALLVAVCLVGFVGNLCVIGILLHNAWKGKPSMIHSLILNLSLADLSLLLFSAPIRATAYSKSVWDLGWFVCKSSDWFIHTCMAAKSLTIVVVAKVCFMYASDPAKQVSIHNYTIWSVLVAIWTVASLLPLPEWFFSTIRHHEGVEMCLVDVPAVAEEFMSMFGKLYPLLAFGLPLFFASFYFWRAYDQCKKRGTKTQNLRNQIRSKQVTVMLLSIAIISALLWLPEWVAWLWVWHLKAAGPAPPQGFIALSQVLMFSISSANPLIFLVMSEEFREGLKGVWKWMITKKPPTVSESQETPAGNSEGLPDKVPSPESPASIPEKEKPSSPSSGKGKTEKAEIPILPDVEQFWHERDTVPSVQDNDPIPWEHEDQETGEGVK
TEAD-YAP inh: TEAD-YAP interaction inhibition. HEK-TIYL cells, TEAD-Gal4/YAP UAS-luciferase luminescence. inhibition, % at 9.12 µM. 1.4% of 640,000 active; in the data active = inhibition above about 32%;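 also: 0% = median of test compound wells and 100% = reference inhibitor wells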
An asterisk follows results filed as active. A selection: hits, their analogues and other compounds. The true share with any hit is near 3.4%.

SMILES	FBW7 activator	MITF primary	GPR151 activ	TEAD-YAP inh
N=c1sccn1CC(=O)c1ccc2c(c1)OCCO2	0	-13	-7	35*
Clc1ccc(CN2CCN(C3CCCC3)CC2)cc1	0	45	1	-6
CO[C@H](C(=O)[C@@H](O)[C@@H](C)O)[C@@H]1Cc2cc3cc(O[C@H]4C[C@@H](O[C@H]5C[C@@H](O)[C@H](O)[C@@H](C)O5)[C@H](O)[C@@H](C)O4)c(C)c(O)c3c(O)c2C(=O)[C@H]1O[C@H]1C[C@@H](O[C@H]2C[C@@H](O[C@H]3C[C@](C)(O)[C@H](O)[C@@H](C)O3)[C@@H](O)[C@@H](C)O2)[C@H](O)[C@@H](C)O1	0	36	-2	92*
COc1cc(OC)c(OC)cc1CN1CCN(c2ccccc2OC)CC1	0	38	0	6
OCC1CCCN1c1cc(Nc2ccc3c(c2)OCO3)ncn1 (stereo not drawn)	0	3	-1	37*
C=CCN1C(=O)/C(=C/c2c(OC)cc(OC)cc2OC)SC1=S	0	2	2	-14
O=C(NCCCCCCNC(=O)Nc1cccnc1)Nc1cccnc1	0	-5	0	57*
CN(C)c1ccc(/C=N/Nc2ncnc3nc[nH]c23)cc1	0	-4	-1	60*
Nc1c(C(=O)c2ccccc2)sc2nc3c(cc12)CCCC3	0	-19	-1	40*
COc1ccc(-n2nc3nc[nH]c(=O)c3n2)cc1	0	6	-5	46*
CC(=O)NC(c1ccccc1C)c1ccc2cccnc2c1O (stereo not drawn)	-1	24	-1	85*
Cc1ccc2c(c1)C1OCCC1C(c1cccs1)N2 (stereo not drawn)	0	0	0	42*
COc1ccc2c(C)nc(N3CCC(NCCCOC(C)C)CC3)nc2c1	0	15	-1	-2
C[C@@H](O)C(=O)N1CCCN(S(=O)(=O)c2cccc3cnccc23)CC1	0	8	-1	-5
CCN1CCN(C(=O)Cn2ncc3c(C)n(Cc4ccc(Cl)cc4)c(C)c3c2=O)CC1	0	9	0	1
CN=c1scc(-c2ccccc2F)n1/N=C/c1ccsc1	0	16	-8	99*
COc1cccc(NC(=O)c2ccc(F)c(S(=O)(=O)N(C)Cc3ccccc3)c2)c1	0	-6	2	-4
COc1cccc(N=Cc2c(O)n(-c3ccccc3C)c(=O)[nH]c2=O)c1	0	8	0	-9
Nc1nc(SCC(=O)NC2CCCCC2)nc2sc3c(c12)CCCC3	1	7	-2	53*
c1ccc(-c2csc3ncnc(NCc4ccco4)c23)cc1	0	16	2	34*
Nc1ccc(SCC(=O)Nc2ccc(Br)cc2)cc1	0	-14	0	-35
Cc1ccc(/C=C/C(=O)N2CCOCC2)o1	0	-18	0	-2
Cc1ccc(NC(=O)c2ccccc2)s1	0	3	-5	57*
Cc1ccc(S(=O)(=O)NCc2ccccc2)cc1C	0	8	2	-2
COc1ccc(-c2nc(NC3CC3)c3ncn(-c4ccccc4)c3n2)cn1	0	18	-1	48*
SMILES	FBW7 activator	MITF primary	GPR151 activ	TEAD-YAP inh
Cc1cccc(-n2ncc3c(N4CCCC4)ncnc32)c1	0	0	0	52*
O=C(Nc1nncs1)c1cc(S(=O)(=O)N2CCCCC2)c(Cl)cc1Cl	0	-9	-1	-11
O=C(O)C1Nc2ccc([N+](=O)[O-])cc2C2C=CCC12 (stereo not drawn)	0	85*	-1	2
COc1ccc(/C=C/CN2CCc3nnc(CCNC(=O)C(C)C)n3CC2)cc1	0	7	1	-18
c1cc2ccc3ncc(-c4ccc(-c5ccn[nH]5)cc4)cc3c2cn1	2.0*	12	0	-18
CCOC(=O)CCCC(=O)N1CCOCCOCCOCCOCC1	0	1	0	-4
Cc1ccc2nc(C3C(=O)c4ccccc4C3=O)ccc2c1	0	4	3	54*
COC(=O)CCCCCNC(=O)COc1ccc(Cl)cc1Cl	1	14	-1	69*
O=C(Nc1ccc(Oc2ccccc2)cc1)c1ccc(F)c(S(=O)(=O)NC2CCCCCC2)c1	0	17	0	50*
N/C(=N\N=C\c1ccc(O)c(O)c1)SC1CC(=O)N(c2ccc(C(=O)O)cc2)C1=O (stereo not drawn)	0	82*	0	-6
Cc1ccc(-c2csc(NC(=O)c3ccc(S(=O)(=O)N4CCOCC4)cc3)n2)o1	0	1	-1	28
COc1ccc(-c2cc(NCCc3ccc(O)cc3)ncn2)cn1	0	-8	2	-13
